# Data taken from the supplement of paper PMC12494721.
# Counter-ions that a name gives are not always drawn.
# How the values were obtained:
# Details in all cases: incubation time: 27 h, anaerobic, 37 °C;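 for the amine columns active = adjusted P below 0.05 in both replicates with a change the same way and a mean fold change under 0.8 or over 1.25; inactive = the rest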
# [1] = system: Clostridium sporogenes DSM 1664; experiment: growth (OD595) fold change vs plate DMSO controls (fold change (ratio)); higher = more growth
# In short: (§1)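 Growth is the fold change relative to the median of plate DMSO controls. Readings came from anaerobic mGAM cultures in 96-well plates grown for 27 h at 37 °C and read at 595 nm. They were blank-subtracted, corrected for compound background with 20 µM compound solutions in water, and converted to OD with a calibration factor of 5. Values are means of 2 biological replicates, and fold changes above 1.5 were set to NA.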
# Escherichia coli IAI1 [2] = experiment: as above
# In short: as §1
# [3] = system: Klebsiella aerogenes DSM 30053; experiment: as above
# In short: as §1
# [4] = system: Ruminococcus gnavus DSM 108212; experiment: as above
# In short: as §1
# [5] = system: Klebsiella aerogenes DSM 30053; experiment: fold change of Histamine concentration vs plate DMSO controls (fold change (ratio)); higher = more amine produced, active = hit call of the paper (significant change in both replicates, either direction)
# In short: (§2)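 Each value is the fold change relative to DMSO-only wells on the same plate. Four gut bacterial strains were grown anaerobically in mGAM at 37 °C for 27 h in 80 µL wells, starting at OD 0.1 before a 1:1 dilution, with compounds at 20 µM final (sweeteners 50 µM). Whole cultures were extracted with cold acetonitrile/methanol containing 0.1% formic acid, centrifuged, and amines were quantified by LC–triple-quadrupole MS (dynamic MRM) against external calibration curves with within-batch drift correction. Values are means of 2 biological replicates.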
# [6] = system: Clostridium sporogenes DSM 1664; experiment: fold change of Tryptamine concentration vs plate DMSO controls (fold change (ratio)); higher = more amine produced, active = hit call of the paper (significant change in both replicates, either direction)
# In short: as §2
# [7] = system: Ruminococcus gnavus DSM 108212; experiment: as above
# In short: as §2
# Escherichia coli IAI1 [8] = experiment: fold change of Putrescine concentration vs plate DMSO controls (fold change (ratio)); higher = more amine produced, active = hit call of the paper (significant change in both replicates, either direction)
# In short: as §2
# [9] = system: Klebsiella aerogenes DSM 30053; experiment: as above
# In short: as §2
# Escherichia coli IAI1 [10] = experiment: fold change of Cadaverine concentration vs plate DMSO controls (fold change (ratio)); higher = more amine produced, active = hit call of the paper (significant change in both replicates, either direction)
# In short: as §2
# [11] = system: Klebsiella aerogenes DSM 30053; experiment: as above
# In short: as §2
# [12] = system: Ruminococcus gnavus DSM 108212; experiment: fold change of 2-Phenylethylamine concentration vs plate DMSO controls (fold change (ratio)); higher = more amine produced, active = hit call of the paper (significant change in both replicates, either direction)
# In short: as §2
Compound,growth [1],growth (Escherichia coli IAI1 [2]),growth [3],growth [4],fold change of Histamine concentration [5],fold change of Tryptamine concentration [6],fold change of Tryptamine concentration [7],fold change of Putrescine concentration (Escherichia coli IAI1 [8]),fold change of Putrescine concentration [9],fold change of Cadaverine concentration (Escherichia coli IAI1 [10]),fold change of Cadaverine concentration [11],fold change of 2-Phenylethylamine concentration [12]
CCCCCCCN(CC)CCCC(O)c1ccc(NS(C)(=O)=O)cc1 (stereo not drawn) [Ibutilide fumarate] (20 µM),1.13,1.12,1.09,1.08,0.925 (inactive),0.904 (inactive),0.952 (inactive),1.03 (inactive),0.989 (inactive),1.02 (inactive),1.01 (inactive),0.903 (inactive)
CCC(C)(CN(C)C)OC(=O)c1ccccc1 (stereo not drawn) [Amyleine hydrochloride] (20 µM),0.952,1.01,0.983,0.997,1.02 (inactive),0.974 (inactive),0.945 (inactive),1.04 (inactive),1.02 (inactive),1.01 (inactive),0.983 (inactive),0.874 (inactive)
CCOc1ccc2ccccc2c1C(=O)N[C@@H]1C(=O)N2[C@@H]1SC(C)(C)[C@@H]2C(=O)O [Nafcillin sodium salt monohydrate] (20 µM),0,0.973,1.01,0,0.899 (inactive),0.0237 (active),0.0506 (active),0.908 (inactive),1.06 (inactive),1.02 (inactive),1.02 (inactive),0.0511 (active)
COc1ccc2c(c1)c(CC(=O)OC/C=C(\C)CC/C=C(\C)CCC=C(C)C)c(C)n2C(=O)c1ccc(Cl)cc1 [Indometacin farnesil] (20 µM),1.02,1.04,1.06,1.16,0.986 (inactive),0.94 (inactive),1.03 (inactive),1.03 (inactive),1.01 (inactive),1.04 (inactive),0.984 (inactive),1.06 (inactive)
CC(C)(C)C(O)/C=C/c1ccc2c(c1)OCO2 (stereo not drawn) [Stiripentol] (20 µM),1.04,1.03,1,0.89,1.03 (inactive),0.927 (inactive),1.04 (inactive),1.01 (inactive),1.01 (inactive),1.03 (inactive),0.985 (inactive),0.981 (inactive)
COc1ccc2[nH]c([S+]([O-])Cc3ncc(C)c(OC)c3C)nc2n1 (stereo not drawn) [Tenatoprazole] (20 µM),1,1.06,1.04,1.14,0.985 (inactive),1.03 (inactive),1.01 (inactive),1.06 (inactive),0.996 (inactive),0.977 (inactive),0.995 (inactive),1.01 (inactive)
C[C@]12C=CC(=O)C=C1CC[C@@H]1[C@@H]2[C@@H](O)C[C@@]2(C)[C@H]1CC[C@]2(O)C(=O)CO [Prednisolone] (20 µM),0.973,0.997,1,0.987,1.02 (inactive),1.03 (inactive),0.942 (inactive),0.997 (inactive),1 (inactive),0.997 (inactive),1 (inactive),0.815 (inactive)
CCN(CC)CCNC(=O)c1cc(Cl)c(N)cc1OC [Metoclopramide monohydrochloride] (20 µM),1.08,1.01,1,1.13,1.03 (inactive),0.988 (inactive),1.02 (inactive),0.875 (inactive),1.03 (inactive),0.826 (inactive),0.998 (inactive),1 (inactive)
C[C@]12C=CC(=O)C=C1CC[C@@H]1[C@@H]2C(=O)C[C@@]2(C)[C@H]1CC[C@]2(O)C(=O)CO [Prednisone] (20 µM),1.04,1.05,1.08,1.1,0.861 (inactive),1.04 (inactive),1.04 (inactive),1.07 (inactive),0.941 (inactive),1.08 (inactive),1.02 (inactive),1.02 (inactive)
CCn1nc(C(=O)O)c(=O)c2cc3c(cc21)OCO3 [Cinoxacin] (20 µM),0.547,0.0392,0.544,1.06,0.506 (active),0.724 (active),1 (inactive),0.749 (inactive),1.06 (inactive),1.61 (active),1.01 (inactive),1 (inactive)
CN1CCN(c2c(F)cc3c(=O)c(C(=O)O)cn4c3c2SCC4)CC1 [Rufloxacin] (20 µM),0.0133,0.0641,0.299,0.953,0.201 (active),0.0518 (active),0.901 (inactive),0.875 (inactive),1.18 (inactive),0.26 (active),0.997 (inactive),0.952 (inactive)
CC1=NN(c2ccccc2)C(=O)C1 [Edaravone] (20 µM),0.889,1.03,1.02,0.963,0.97 (inactive),0.939 (inactive),1.01 (inactive),1.03 (inactive),1.02 (inactive),0.986 (inactive),1.01 (inactive),0.984 (inactive)
C[n+]1ccccc1/C=N/O [Pralidoxime chloride] (20 µM),1.19,0.995,1.01,1.05,1.13 (inactive),1.02 (inactive),1.01 (inactive),0.968 (inactive),1.04 (inactive),1.02 (inactive),0.991 (inactive),1.01 (inactive)
Oc1c(Cl)cc(Cl)cc1Sc1cc(Cl)cc(Cl)c1O [Bithionol] (20 µM),0,0.881,1.01,0.0806,1.05 (inactive),0.0165 (active),0.101 (active),1.26 (active),1.02 (inactive),1.51 (active),1.01 (inactive),0.0838 (active)
O=C(Oc1cccc2cccnc12)c1ccccc1 [Benzoxiquine] (20 µM),1.09,0.939,1.04,1.13,0.957 (inactive),1.03 (inactive),1.03 (inactive),0.984 (inactive),1.02 (inactive),0.995 (inactive),1.01 (inactive),1.07 (inactive)
N=C(N)NCCN1CCCCCCC1 [Guanethidine sulfate] (20 µM),1.13,0.988,1.1,0.933,0.834 (inactive),1.07 (inactive),1.1 (inactive),0.97 (inactive),0.953 (inactive),0.9 (inactive),1.04 (inactive),1.11 (inactive)
CCN1/C(=C/C=C/C=C/c2sc3ccccc3[n+]2CC)Sc2ccccc21 [Dithiazanine iodide] (20 µM),0.625,0.879,0.837,1.24,0.924 (inactive),0.849 (inactive),0.749 (active),1.05 (inactive),1.01 (inactive),1.07 (inactive),0.995 (inactive),0.699 (active)
CCCCOC(=O)c1ccc(O)cc1 [Butylparaben] (20 µM),1.09,0.963,0.965,1.01,1.01 (inactive),0.984 (inactive),0.964 (inactive),0.939 (inactive),0.968 (inactive),1.04 (inactive),0.984 (inactive),0.953 (inactive)
CO[C@@H]1[C@@H](OC(N)=O)[C@@H](O)[C@H](Oc2ccc3c(O)c(NC(=O)c4ccc(O)c(CC=C(C)C)c4)c(=O)oc3c2C)OC1(C)C [Novobiocin sodium salt] (20 µM),1.07,0.922,0.747,0.338,0.858 (inactive),0.754 (inactive),0.176 (active),1.18 (inactive),0.986 (inactive),1.04 (inactive),1 (inactive),0.208 (active)
CC1(C)[C@@H](OC(=O)CCC(=O)O)CC[C@]2(C)[C@H]3C(=O)C=C4[C@@H]5C[C@@](C)(C(=O)O)CC[C@]5(C)CC[C@@]4(C)[C@]3(C)CC[C@@H]12 [Carbenoxolone disodium salt] (20 µM),1.06,0.984,0.977,0.91,1.03 (inactive),0.925 (inactive),1.04 (inactive),1.04 (inactive),1.02 (inactive),0.999 (inactive),0.993 (inactive),1.07 (inactive)
Cc1cc(C2CCCCC2)n(O)c(=O)c1 [Ciclopirox ethanolamine] (20 µM),0.962,1.05,1.06,1.13,0.978 (inactive),1.04 (inactive),1.02 (inactive),1.06 (inactive),0.994 (inactive),1 (inactive),1 (inactive),0.976 (inactive)
CCCCNc1ccc(C(=O)OCCOCCOCCOCCOCCOCCOCCOCCOCCOC)cc1 [Benzonatate] (20 µM),0.953,1.03,1.04,0.922,0.929 (inactive),0.96 (inactive),0.971 (inactive),1 (inactive),0.995 (inactive),1.04 (inactive),1.01 (inactive),0.936 (inactive)
C[C@@H]1CCO[C@H]2Cn3cc(C(=O)NCc4ccc(F)cc4F)c(=O)c(O)c3C(=O)N12 [Dolutegravir] (20 µM),1.06,1.02,0.992,0.891,1.08 (inactive),1.02 (inactive),0.954 (inactive),1.07 (inactive),0.999 (inactive),0.984 (inactive),0.987 (inactive),0.941 (inactive)
NC(=O)NC1NC(=O)NC1=O (stereo not drawn) [Allantoin] (20 µM),1.05,1.14,1,1.09,1.02 (inactive),1.11 (inactive),1.17 (inactive),1.1 (inactive),0.972 (inactive),0.983 (inactive),1.02 (inactive),1.05 (inactive)
